The values that follow come from PubChem BioAssay (Tox21).

The structures appear in SMILES notation. Results filed as inconclusive are left out. Values without a mark were called inactive. The source made the active and inactive calls. The call rests on the fitted dose curve.
On the % scale 0 is the no-effect control and ±100 the full control effect.

The assay in a line: qHTS assay to identify small molecule agonists or antagonists of the thyroid stimulating hormone receptor (TSHR) signaling pathway - wild type cell line counter screen (AID 1259384). Particulars: HEK293 wild type, cAMP HTRF counter-screen, active compounds read high; series mostly up to 92.4 µM. From the text: U.S. Tox21 Program National Center for Advancing Translational Sciences [NCATS] NIH Chemical Genomics Center [NCGC] U.S. Environmental Protection Agency [EPA] National Institutes of Environmental Health Sciences [NIEHS] National Toxicology Program [NTP] U.S. Food and Drug Administration [FDA] Tox21 Assay Overview: TSHR is the receptor for thyrotropin (thyroid stimulating hormone or TSH), a member of the glycoprotein hormone family. TSH is released by the anterior pituitary gland and is the main regulator of thyroid gland growth and development. Upon binding circulating thyrotropin, a G-protein signal cascade activates adenylyl cyclase and […] cAMP concentration is increased. cAMP is a key second messenger involved extensively in cellular signal transduction pathways associated with the majority of G-protein coupled receptors (GPCRs). The activation of these GPCRs by neurotransmitters, lipids, nucleotides, peptides and hormones results in the activation or the inhibition of plasma membrane-bound adenylate cyclase through heterotrimeric G-proteins. A cell-based TSHR-Hek293 assay can be used to identify TSHR agonists. To eliminate the false positive compounds identified from screening a cell-based TSHR-Hek293 cell line, cAMP assay in a wild type Hek293 cells was used as a counter screening.
Tox21 Assay Protocol Summary: Hek293 cells (wild type) were dispensed at 800 cells/4 uL/well in 1536-well white plates using a Multidrop dispenser. After the assay plates were incubated at a 37 C/5% CO2 incubator for 18 hrs, 23 nL of compounds dissolved in DMSO, positive controls or DMSO only was transferred to the assay plate by a pin tool, followed by 1 ul medium containing Ro20-1724. After 30 min of incubation at room temperature, 2.5 ul/well of cAMP-d2 and 2.5 ul/well of anti-cAMP-cryptate were added respectively into the assay plates using a Flying Reagent Dispenser. The plates were incubated at room temperature for 1 hr. The fluorescence intensity in the plates was measured using an Envision plate reader. Each test compound was measured at 15 concentrations and in triplicates.
A general note: qHTS replaces the single test concentration by a dilution series.
In the case of `CC(C)(N)C#N`, the compound was called inactive.
On to `C[N+](C)(CCOc1ccccc1)Cc1cccs1`, for which the compound was called inactive.
On to `O=[N+]([O-])c1cncn1CCN1CCOCC1`, for which the compound was classed as inactive.
The same measure, in the same setting: under `CN(C)CCCN(C)CCCN(C)C` stands “inactive”; under `C[C@@H]1C[C@H]2[C@@H]3C[C@H](F)C4=CC(=O)C(Cl)=C[C@]4(C)[C@@]3(F)[C@@H](O)C[C@]2(C)[C@@]1(O)C(=O)CO`, “inactive”; under `O=CN(CCO)CCO`, “inactive”.
Still for that read-out and setting: under `C[N+](C)(C)CCCCCCCCCC[N+](C)(C)C` stands “inactive”; under `O=C(CO)[C@@H](O)[C@H](O)[C@H](O)CO`, “inactive”.
On the same count and under the same terms, for `C[C@H]1C[C@H]2[C@@H]3CCC4=CC(=O)C=C[C@]4(C)[C@H]3C(=O)C[C@]2(C)[C@@]1(O)C(=O)CO` the value was “inactive”; for `Cc1coc2ccccc2c1=O`, “inactive”.
`CCCC[N+](C)(CCCC)CCCC`: the compound was classed as inactive.
On the same count and under the same terms, for `CCCCCCCCCCCCCCC(=O)O` the value was “inactive”; for `NC(CCC(=O)O)C(=O)O` (stereo not given), “inactive”; for `Cc1c(N)c(=O)n(-c2ccccc2)n1C`, “inactive”.
`NC(=O)NC1N=C([O][Al])NC1=O` (stereo not given): the result was inactive.
Still for that read-out and setting: for `O=C(O)Cc1csc(-c2ccc(Cl)cc2)n1` the value was “inactive”.
Same read-out and setting: for `CC(CO)(CO)[N+](=O)[O-]` the value was “inactive”; for `CCCc1nn(C)c2c(=O)[nH]c(-c3cc(S(=O)(=O)N4CCN(C)CC4)ccc3OCC)nc12`, “inactive”.
As to `C=C[Si](OC(C)=O)(OC(C)=O)OC(C)=O`, the compound was classed as inactive.
The same measure, in the same setting: for `C=CC(C)(CCC=C(C)C)OC(=O)CC` (stereo not given) the value was “inactive”.
Same read-out and setting: for `O=S(=O)(O)c1cccc2c(S(=O)(=O)O)cccc12` the value was “inactive”.
Still for that read-out and setting: for `O=C(c1ccccc1O)c1ccccc1O` the value was “inactive”.
Consider `CC(C)NNC(=O)c1ccncc1`, for which the call was inactive.
The same measure, in the same setting: under `O=S(=O)(O)c1cccc2ccccc12` stands “inactive”; under `COCCOC[C@H](CC1(C(=O)NC2CCC(C(=O)O)CC2)CCCC1)C(=O)Oc1ccc2c(c1)CCC2` (stereo not given in full), “inactive”; under `Clc1cc(Cl)cc(Cl)c1`, “inactive”.
Same read-out and setting: for `CCCCOC(=O)CCC(C)=O` the value was “inactive”.
The same measure, in the same setting: under `CCCCCCCCN1CCCC1=O` stands “inactive”.
For `CCOc1ccccc1OCC`, the outcome was inactive.
Regarding `CC(C)(C)C(=O)c1ccccc1`, the outcome was inactive.
Same read-out and setting: under `N[C@H](C(=O)O)[C@@H](O)c1ccc(O)c(O)c1` stands “inactive”.
For `CCOC(=O)C(=O)CCCCCCl`, the call was inactive.
Still for that read-out and setting: for `CCOc1c(N2CCOCC2)cnn(C)c1=O` the value was “inactive”.
For `CCCCN1C=CN(C)C1`, the cAMP activity change was -4.22% [at 18.9 µM].
`COCCOCC(OC)OC`: the compound was classed as inactive.
For `C=COCC1CCC(COC=C)CC1` (stereo not given), the result was inactive.
The same measure, in the same setting: under `CCCCOCCOC(=O)CCCCCCCCC(=O)OCCOCCCC` stands “inactive”.
The same measure, in the same setting: under `CC(=O)c1ccccc1[N+](=O)[O-]` stands “inactive”.
Still for that read-out and setting: under `O=S(=O)(O)c1cccc(S(=O)(=O)O)c1` stands “inactive”; under `CC1(C)OC[C@@H](COC(=O)CCc2ccc(OC[C@@H](O)CNCCNC(=O)N3CCOCC3)cc2)O1`, “inactive”.
